Values joined by “and” are separate entries in the source; they are usually repeats but may differ in a detail not shown here. Equal values may be shown once. Hit rate of the full screen: of about 340,000 compounds, about 1,000 (0.29%) were called active. A selection follows. Entries with a potency or affinity are not part of this list. A number with no mark means an inactive call. Rule as the data show it: inconclusive = inhibition above about 27% without an active follow-up result; inactive = below that.

The inhibition is the change of the read-out against control, counted positive when it falls.

The nature of this test: NS1A inhibition, H1N1 influenza, cell based functional assay (AID 504329). The note with it: percent inhibition, at 12.5 µM, active compounds read high.
Consider `CCc1nnc(NS(=O)(=O)c2ccc(N/C=C\C(=O)c3ccc(C)cc3)cc2)s1`, for which the inhibition is 2.79%.
For `COC(=O)c1ccccc1NC(=O)CSc1ncccn1` the value was -13.4%; for `Cc1cc(C)nc(NN2C(=O)C=CC2=O)n1`, 0.34%.
Consider `CC(=O)c1ccc(Nc2nc(C)cc(C)n2)cc1`, for which the inhibition is 0.38%.
`Cn1c(SCC(=O)Nc2nccs2)nnc1-c1ccncc1`: the inhibition is 2.71%.
As for `CCOC(=O)C(C)Oc1cccc2c(=O)n(CC(=O)NCCc3ccccc3)ccc12` (stereo unspecified), the inhibition is 0.03%.
With `CC(C)C(OC(=O)c1cccs1)C(=O)NCc1ccc2c(c1)OCO2` (stereo unspecified), the inhibition is -1.71%.
For `Cc1cccc(NC(=O)c2ccc3nccnc3c2)c1C` the value was 0.36%; for `COc1cc(NC(=O)c2ccccc2F)c(OC)cc1NC(=O)CN1CCCCC1`, -0.03%; for `N/C(=N\OC(=O)Cc1ccccc1)c1ccccn1`, -5.24%.
For `N/C(=N\OC(=O)Cc1ccccc1[N+](=O)[O-])c1ccccn1` the value was -3.44%; for `Cc1c(OC(C)C(=O)NCC(O)c2ccccc2)ccc2c3c(c(=O)oc12)CCC3` (stereo unspecified), 3.79%.
In the case of `CNC(=O)c1c(NC(=O)c2ccc(S(=O)(=O)N3CCCCC3C)cc2)sc2c1CCN(C)C2` (stereo unspecified), the inhibition is -4.17%.
For `CCc1ccc(Nc2n[n+](-c3ccccc3)c(-c3cccc(Cl)c3Cl)s2)cc1` the value was -1.96%; for `Fc1ccc(-[n+]2nc(Nc3ccccc3)sc2-c2cccc(Cl)c2Cl)cc1`, 1.31%; for `Fc1ccc(-[n+]2nc(Nc3ccccc3)sc2-c2c3ccccc3cc3ccccc23)cc1`, 10.5%.
Next, `CCc1ccc(Nc2n[n+](-c3ccccc3)c(-c3cccc(C)c3)s2)cc1`: -15%; `COc1ccc(S(=O)(=O)CCC(=O)N2CC(=O)N(CCc3ccccc3)C(=O)C2)cc1`: -13.4%.
`CSc1ncc(/C=C2/C(=O)NC(=O)N(C)C2=O)cn1`: the inhibition is 6.14%.
Next, `CC1Cc2ccccc2N1C(=O)c1ccc2c(c1)OCO2` (stereo unspecified): -9.71%; `CCCOc1cccc(OCC(=O)Nc2nc3ccccc3[nH]2)c1`: -2.2%.
For `CC(C)/C=C1\CC/C(=C\c2ccc(N(C)C)cc2)C1=O` the value was -9.13%; for `CN(C)c1ccc(/C=C2\CCC/C(=C\c3ccccc3)C2=O)cc1`, -5.05%.
For the molecule `O=C1C(=O)N(CCCn2ccnc2)C(c2ccc(Cl)cc2)/C1=C(\O)c1ccc2c(c1)OCCO2` (stereo unspecified), the inhibition was 4.67%.
Next, `Cc1ccc(SCC(=O)NCCc2ccccc2)cc1`: 4.08%; `O=C(Nc1ccc2c(c1)OCO2)C1COc2ccccc2O1` (stereo unspecified): -3.64%.
As to `O=C(Nc1cc([N+](=O)[O-])c2[nH]c(=O)c3ccccc3c2c1)C(F)(F)F`, the inhibition was 1.69%.
In the case of `c1ccc(CN2CCC(CNc3ncnc4ccccc34)C2)cc1` (stereo unspecified), the inhibition is -2.71%.
Turning to `O=C(CN1C(=O)CCC1=O)Nc1nc(-c2cccs2)cs1`, the inhibition was -13.6%.
For the molecule `O=C(Nc1nc(-c2ccccn2)cs1)C1CCCC1`, the inhibition was -0.49%.
For the molecule `CC1(c2ccccc2)NC(=O)N(CC(=O)Nc2nc(-c3ccccn3)cs2)C1=O` (stereo unspecified), the inhibition was 17.7%.
For `O=C(Nc1nc(-c2ccccn2)cs1)C1CC1` the value was 15.6%.
On to `O=C(CN1C(=O)C2CCCCC2C1=O)Nc1nc(-c2ccc(F)cc2)cs1` (stereo unspecified), for which the inhibition was -0.75%.
`O=C(CCN1C(=O)C2CCCCC2C1=O)Nc1nc(-c2ccccc2)cs1` (stereo unspecified): the inhibition is 12.8%.
For `O=C(CN1C(=O)CCC1=O)Nc1nc(-c2ccc3ccccc3c2)cs1` the value was -4.5%; for `O=C(CC1CC2CCC1C2)Nc1nc(-c2ccccn2)cs1` (stereo unspecified), -17.9%; for `N#Cc1cc(-c2cccc(Cl)c2)c[nH]c1=O`, 3.18%.
For the molecule `Cc1ccc(C(=O)Nc2cccc(C(=O)NCc3ccco3)c2)cc1`, the inhibition is 0.66%.
`COc1ccc(C(=O)NCCSCc2cccc(Cl)c2)cc1OC`: the inhibition is -9.42%.
For `O=C(CCN1CCN(c2ccc(F)cc2)CC1)Nc1ccc(F)cc1` the value was 8.96%.
For `CC(C)(C)c1cc(C(=O)N2CCc3ccccc32)ccn1` the value was -21.7%; for `CC(=O)Nc1sc(C)c(C)c1C(=O)OCC(=O)NC(C)c1ccccc1` (stereo unspecified), -5.54%; for `Cc1ccc(S(=O)(=O)Nc2nc3ccccc3nc2NCC2CCCO2)cc1C` (stereo unspecified), -0.91%.
For `O=C1CC(c2ccc(O)cc2)Oc2cc(O)ccc21` (stereo unspecified) the value was -6.8%.
On to `O=C(COc1ccccc1)N[C@@H]1c2ccccc2CC[C@H]1OCc1ccccc1`, for which the inhibition was -3.28%.
On to `COc1ccc(C(CCN2CCCCC2)c2c(OC)cc(OC)c3c(-c4ccccc4)cc(=O)oc23)cc1` (stereo unspecified), for which the inhibition is 3.17%.
On to `CCN(CC)CCC(c1cc(OC)c(OC)c(OC)c1)c1c(OC)cc(OC)c2c(-c3ccccc3)cc(=O)oc12` (stereo unspecified), for which the inhibition was -1.61%.
For `CCN(CC)CCC(c1ccc2c(c1)OCO2)c1c(OC)cc(OC)c2c(-c3ccccc3)cc(=O)oc12` (stereo unspecified) the value was 15.2%.
For `COc1cc(OC)c2c(-c3ccccc3)cc(=O)oc2c1C(CCN1CCCC(C)C1)c1ccc2c(c1)OCO2` (stereo unspecified) the value was 17.6%.
For `COc1ccc(C(CCN2CCCC(C)C2)c2c(OC)cc(OC)c3c(-c4ccccc4)cc(=O)oc23)cc1` (stereo unspecified) the value was 10.3%.
On to `COc1cc(OC)c2c(-c3ccccc3)cc(=O)oc2c1C(CCN1CCOCC1)c1ccc(N(C)C)cc1` (stereo unspecified), for which the inhibition was 9.77%.
Next, `O=C(NCCc1ccccn1)c1ccc(NS(=O)(=O)c2ccc(F)cc2)cc1`: -1.36%.
For `COc1cccc(OCC(=O)NNC(=O)c2ccc3ccccc3c2O)c1` the value was 3.46%; for `CS(=O)(=O)N1N=C(c2ccco2)CC1c1ccco1` (stereo unspecified), 0.65%; for `CC(NC(=O)CN(c1cccc(C(F)(F)F)c1)S(=O)(=O)c1ccc(Cl)c([N+](=O)[O-])c1)c1ccccc1` (stereo unspecified), -1.19%.
Regarding `N#Cc1ccc(C(=O)Nc2cccc3ccccc23)c(F)c1`, the inhibition is 4.06%.
Next, `CN1C(N)=NC(=O)/C1=C/c1ccc(OC(F)(F)F)cc1`: -2.53%; `CCOC(=O)c1ccccc1NC(=O)CN(c1ccccc1OCC)S(C)(=O)=O`: 0.08%; `Cc1ccc(NC(=O)C2CCN(S(=O)(=O)c3ccc(C(C)(C)C)cc3)CC2)cc1S(=O)(=O)N1CCOCC1`: -3.38%.
For `CCCN(CCC)S(=O)(=O)c1ccc(NS(C)(=O)=O)cc1` the value was -0.06%; for `COC(=O)c1cc(NS(=O)(=O)c2cccs2)cc(NS(=O)(=O)c2cccs2)c1`, -13.7%; for `COC(=O)c1ccccc1NC(=O)c1cccs1`, 11.6%.
For `Cc1ccccc1NC1=C/C(=N\S(=O)(=O)c2ccc(C(=O)O)cc2)c2ccccc2C1=O` the value was 4.65%; for `O=C(O)c1ccc(S(=O)(=O)/N=C2\C=C(Nc3ccccc3F)C(=O)c3ccccc32)cc1`, 14.7%; for `COC(=O)c1cccc(NS(=O)(=O)c2cccs2)c1C`, 1.41%.
Take `Cc1ccc(Cl)cc1NC1=C/C(=N\S(=O)(=O)c2cccs2)c2ccccc2C1=O`: the inhibition is 17.4% and 16.6%.
Next, `COc1ccccc1S(=O)(=O)Cc1ccc(C(=O)N2CCN(c3ccc(C)cc3)C(C)C2)o1` (stereo unspecified): 9.7%.
Next, `CC(C)COC(=O)c1ccccc1C(=O)OCC(C)C`: 2.41%; `COC(=O)c1ccc2c(c1O)C(=O)c1ccccc1C2=O`: 4.41%.
Next, `CCN(CC)c1ccc(O)c(C=Nc2ccc(C)c(C)c2)c1`: -19.5%; `COc1ccc2c(O)c(-c3c(C)cc(C)cc3C)c(=O)[nH]c2c1`: 10.4%.
On to `COc1ccc(/C=C(/NC(=O)c2ccco2)C(=O)Nc2ccc(C(=O)O)cc2)cc1`, for which the inhibition is -7.59%.
Next, `O=C(O)c1ccc(N2CCc3ccccc32)c([N+](=O)[O-])c1`: 4.7%; `COC(CNC(=O)c1ccc(N2CCc3ccccc32)c([N+](=O)[O-])c1)OC`: 10.7%.
As for `COCC(COS(N)(=O)=O)C(C)C` (stereo unspecified), the inhibition is 9.46%.
Consider `CCc1nc(N2CCN(C(=O)c3ccccc3)CC2)c2c3c(sc2n1)CCCC3`, for which the inhibition was 2.27%.
Turning to `Cc1c2ccccc2cc[n+]1CCCS(=O)(=O)[O-]`, the inhibition is 5.16%.
For `CCOc1ccc(C(=O)Nc2ncn[nH]2)cc1` the value was -3.3%; for `CCC(CO)Oc1cc(NCc2ccccc2)c2ncn(C(C)C)c2c1` (stereo unspecified), 3.05%; for `COc1cc(NCc2ccccc2)c2ncn(C(C)C)c2c1`, 0.83%.
Turning to `Cc1ccc2c(c1)c(N=Nc1cccc(C(=O)O)c1)c(O)n2C`, the inhibition is -0.45%.
Next, `CC(=O)Nc1nonc1NC(=O)COc1ccccc1`: -0.08%; `CCC(C)[C@H](NC(=O)[C@@H]1Cc2c([nH]c3ccccc23)C2c3ccccc3C(=O)N21)C(=O)NCC1CCCO1` (stereo partly specified): 0.06%; `C=CCOC(=O)C1=C(C)Nc2nc3ccccc3n2C1c1ccncc1` (stereo unspecified): -21.4%.
For `O=C(CN1CCCc2ccccc21)N/N=C/c1c(O)ccc2ccccc12` the value was -3.7%.
For `Cc1ccc2cc(/C=N/NC(=O)CN3CCCCC3)c(Cl)nc2c1` the value was 1.44%; for `Cc1cccc(/C=N/NC(=O)CN2CCCCCCC2)c1`, 5.95%.
With `O=C(CN1CCOCC1)N/N=C/c1c(O)ccc2ccccc12`, the inhibition is 14.4%.
In the case of `COc1cc2oc3ccccc3c2cc1N(CC(=O)N(C)C)S(=O)(=O)c1ccc(C)cc1`, the inhibition is 1.98%.
For `CCCCc1nnc(NC(=O)c2ccc(OCc3c(C)noc3C)cc2)s1`, the inhibition is 3.77%.
For `CCOC(=O)N1CCN(C(=O)c2ccc3c(Cl)c4c(nc3c2)CCCC4)CC1` the value was -2.68%.

For the origin of these results see PubChem BioAssay AID504329 (Southern Research Specialized Biocontainment Screening …, 2011).
